JMJD2A Tudor inh – qHTS Assay for Inhibitors of JMJD2A-Tudor Domain; Lysine-specific demethylase 4A (Homo sapiens), O75164; AlphaScreen JMJD2A-Tudor / H3K4me3 peptide binding; Potency, µM (doses to about 114 µM), for inactives: top-dose activity change, negative = inhibition, usual class: inhibitors; 390,000 tested, 4.4% active; AID 504339, 2011; note: potency is the fitted concentration of half-maximal effect; % is set by controls: 0 for no effect and ±100 for the full control effect; nearly all actives have a fitted effect of over 50% in size
Target sequence (O75164 whole entry, looked up, the tested form may be a part): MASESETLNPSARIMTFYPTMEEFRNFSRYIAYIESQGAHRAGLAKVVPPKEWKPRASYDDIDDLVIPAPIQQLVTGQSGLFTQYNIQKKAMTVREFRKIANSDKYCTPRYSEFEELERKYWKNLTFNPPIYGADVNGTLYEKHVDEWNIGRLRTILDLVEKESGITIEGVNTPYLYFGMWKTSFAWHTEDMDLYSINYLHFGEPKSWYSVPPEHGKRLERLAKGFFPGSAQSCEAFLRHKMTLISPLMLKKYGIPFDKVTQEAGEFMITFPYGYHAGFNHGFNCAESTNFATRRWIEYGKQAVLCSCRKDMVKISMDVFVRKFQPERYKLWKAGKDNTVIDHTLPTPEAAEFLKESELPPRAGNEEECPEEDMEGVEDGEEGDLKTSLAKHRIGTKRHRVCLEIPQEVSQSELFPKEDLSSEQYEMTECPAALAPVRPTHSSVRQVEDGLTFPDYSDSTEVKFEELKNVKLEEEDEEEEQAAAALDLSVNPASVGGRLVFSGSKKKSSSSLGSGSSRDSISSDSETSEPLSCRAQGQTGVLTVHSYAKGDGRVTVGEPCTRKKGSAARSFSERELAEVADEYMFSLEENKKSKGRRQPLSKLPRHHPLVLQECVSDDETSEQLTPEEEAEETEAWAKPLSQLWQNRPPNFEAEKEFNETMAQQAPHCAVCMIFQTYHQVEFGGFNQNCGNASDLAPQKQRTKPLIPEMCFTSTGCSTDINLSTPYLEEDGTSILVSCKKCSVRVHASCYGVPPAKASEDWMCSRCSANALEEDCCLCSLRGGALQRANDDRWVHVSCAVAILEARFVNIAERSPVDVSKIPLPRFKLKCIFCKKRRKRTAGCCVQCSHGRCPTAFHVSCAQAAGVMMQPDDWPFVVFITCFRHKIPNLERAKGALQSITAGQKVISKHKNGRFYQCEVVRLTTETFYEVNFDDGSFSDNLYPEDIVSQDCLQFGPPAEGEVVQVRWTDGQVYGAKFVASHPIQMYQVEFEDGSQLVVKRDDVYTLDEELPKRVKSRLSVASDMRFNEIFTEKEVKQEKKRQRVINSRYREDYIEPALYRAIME
HP1b chromo inh – HTS for Inhibitors of HP1-beta Chromodomain Interactions with Methylated Histone Tails; 390,000 tested, 0.56% active; Potency, µM (titrated, usually from 114 µM), for the others: top-dose activity change, negative = inhibition, hits mostly inhibitors; AlphaScreen HP1-beta / biotin-H3K9me3 peptide binding; Chromobox protein homolog 1 (Homo sapiens), P83916; note: potency is the fitted concentration of half-maximal effect; nearly all actives have a fitted effect of over 70% in size
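HP1-beta protein (50 nM final) preincubated 30 min at room temperature with biotinylated H3(1-18)K9me3 peptide (50 nM) in PBS pH 7.4, 0.01% Tween-20, then compound added for 30 min. AlphaScreen streptavidin donor/nickel chelate acceptor beads (10 ug/mL final), 30 min dark, luminescence read.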
G9a inh – qHTS Assay for Inhibitors of Histone Lysine Methyltransferase G9a; Histone-lysine N-methyltransferase EHMT2 (Homo sapiens), Q96KQ7; G9a H3K9 monomethylation, AlphaScreen, 2 h; Potency, µM (titrated, usually from 102 µM), inactives show at the highest dose activity, negative = inhibition, hits mostly inhibitors; 350,000 tested, 8.8% active; AID 504332, 2011; note: potency is the fitted concentration of half-maximal effect; % is set by controls: 0 for no effect and ±100 for the full control effect; nearly all actives have a fitted effect of over 75% in size
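Methyltransferase reactions run at room temperature for 2 h (20 nM enzyme, 500 nM biotin-H3K9 peptide, 20 uM SAM) after a 15 min compound preincubation; product detected by AlphaScreen beads and anti-H3K9me1 antibody.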
PLK1 PBD inh – qHTS for Inhibitors of PLK1-PDB (polo-like kinase 1 - polo-box domain): Primary Screen; Serine/threonine-protein kinase PLK1 (Homo sapiens), P53350; Plk1 PBD binding of FITC phosphopeptide, fluorescence polarization; Potency, µM, without a hit: max response, negative = inhibition, hits mostly inhibitors; 360,000 tested, 2.8% active; note: potency is the fitted concentration of half-maximal effect; series mostly up to about 57 µM; % is set by controls: 0 for no effect and ±100 for the full control effect; nearly all actives have a fitted effect of over 65% in size
PI5P4Ka inh – qHTS for Inhibitors of phosphatidylinositol 5-phosphate 4-kinase (PI5P4K). 330,000 tested, 1.2% active. PI5P4Kalpha enzyme, ADP-Glo luminescence, 60 min; stronger effect = lower value. AID 652105, 2013. max response, %; active = max response of -50% or lower; inconclusive = between -30% and -50%; inactive = -30% or higher; note: value at the top dose of about 77 µM; % is set by controls: 0 for no effect and ±100 for the full control effect
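qHTS, 1536-well: enzyme/substrate mix, compound by pin tool, 5 microM ATP final; RT 60 min; ADP-Glo reagents 1 (45 min) then 2 (30 min); luminescence.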
BAZ2B block – qHTS Assay for Inhibitors of BAZ2B; 360,000 tested, 4.4% active; Bromodomain adjacent to zinc finger domain protein 2B (Homo sapiens), Q9UIF8; AlphaScreen BAZ2B-H3K14Ac peptide displacement; Potency, µM (titrated, usually from 114 µM), inactives show top-dose activity change, negative = inhibition, actives largely listed as inhibitors; note: potency is the fitted concentration of half-maximal effect; % is set by controls: 0 for no effect and ±100 for the full control effect; nearly all actives have a fitted effect of over 60% in size
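AlphaScreen displacement: compounds (up to 110uM) incubated 30 min at room temperature with a preformed 50 nM BAZ2B/50 nM biotinylated H3K14Ac peptide complex in PBS pH 7.4 with Tween-20. Donor and acceptor beads at 10 ug/mL final added, 20 min light-protected before reading.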
* hit, by the source's call; u = inconclusive; x = no result shown; [ ] = another dose, or the depositor's remark. The list is not random: actives were taken first. Their share in the collection is about 12%. Unless noted, calls come from the whole dose curve; as a rule, active = well fitted curve in the direction sought with a large enough effect; inconclusive = small, poorly fitted or top-dose-only effect, or another doubt; inactive = no such curve, though single readings can be large; an effect the other way counts as inactive or inconclusive.

SMILES	JMJD2A Tudor inh	HP1b chromo inh	G9a inh	PLK1 PBD inh	PI5P4Ka inh	BAZ2B block
CCc1ccccc1NC(=O)c1ccc2c(c1)N(Cc1cccc(Cl)c1)C(=O)c1ccccc1S2(=O)=O	-7.6%	61.9%	-3.0%[59 µM]	x	x	1.4%
N#CC(C#N)=c1ccc2c(c1)N1C3=C(CCCC3)CC3CCCCC31N=2 (stereo not drawn)	44.7µM*	u	2.24µM*	-10.1%	-9.9	1.78µM*
CC(C)(C)OC(=O)N1Cc2ccccc2C[C@H]1C(=O)N1CCC[C@H]1C(=O)O	-2.7%	6.3%	17.8µM*	-5.3%	6.0	1.9%
CCOC(=O)/C=C1\CN(CCC(C)C)S(=O)(=O)c2ccccc21	-4.9%	30.5%	35.5µM*	-16.5%	1.1	12.5%
c1ccc(Cn2c(Cn3c(-c4cnccn4)nc4ccccc43)nc3ccccc32)cc1	x	x	x	-17.8%	4.3	x
Cc1cc(SCC(=O)N(CC(C)C)c2c(N)n(CC(C)C)c(=O)[nH]c2=O)nc2ccccc12	-6.4%	10.9%	6.31µM*	13.4µM*	-13.9	2.6%
Cc1ccc(NC(=O)Nc2cccc3ccccc23)cc1	-5.3%	24.8%	x	-2.6%	-1.4	19.2%
CCN(CC)c1ccc(NC(=O)CSc2nnc3nc(C)cc(C)n23)cc1	-17.1%[11.4 µM]	u	-45.2%[12.7 µM]	16.8µM*	1.7	-34.7%
C=CCN1C(=O)/C(=N/n2cnnc2)c2ccccc21	-10.4%	6.7%	0.5%[12.7 µM]	-23.5%	-6.6	-33.2%
O=C(CN1C(=O)COc2ccc(Cl)cc21)Nc1cccc(C(=O)O)c1	-15.1%	16.8%	-0.3%[59 µM]	x	x	3.2%
CC(CNC(=O)C1CCN(C(=O)c2cc3sccc3n2C)CC1)c1ccccc1 (stereo not drawn)	-4.7%	14.4%	-8.4%[59 µM]	x	x	-16.8%
Cc1oc(-c2ccccc2F)nc1CS(=O)(=O)CC(=O)NCCc1ccc(Cl)cc1	-7.4%	38.6%	5.3%[59 µM]	x	x	-15.9%
CC(C)CC(OC(=O)c1cccs1)C(=O)NCc1ccco1 (stereo not drawn)	-18.3%[57.1 µM]	-22.6%	12.6µM*	u	u	-19.4%
Cc1ccc(S(=O)(=O)N2CCCCC2C(=O)N2CCN(Cc3ccccc3)CC2)cc1 (stereo not drawn)	-28.9%	31.6%	11.2µM*	0.7%	x	u
CCOc1cc2c(cc1O)CCC1C2CCC2(C)C(O)CCC12 (stereo not drawn)	-22.2%	7.7%	x	-3.0%	0.6	x
CCc1ccc(/C=C2\SC(=S)N(CCCC(=O)Nc3nccs3)C2=O)cc1	-0.7%	40.0%	24.3%[59 µM]	-4.9%	1.6	29.0%
O=C(CCc1nnc(-c2ccsc2)o1)N1CCc2c(Cl)cccc2C1	u	36.0%	-0.6%[0.501 µM]	-11.7%	1.8	1.6%
CN(CC(=O)Nc1ccc(N2CCOCC2)cc1)C(=O)CCc1ccccc1Cl	-23.4%	-14.3%	25.1µM*	u	0.5	u
Cc1oc(C)c2c(=O)ccc3c(c12)OC(N)=C(C#N)C3c1ccccc1 (stereo not drawn)	-34.7%	-23.1%	8.91µM*	-6.8%	u	u
COc1cccc(CN2CCC2(C)C(=O)Nc2cnc3ccccc3c2)c1F (stereo not drawn)	x	x	x	-6.7%	6.4	x
O=C(CSc1ncnc2scc(-c3ccccc3)c12)N1CCN(Cc2ccc3c(c2)OCO3)CC1	u	u	44.7µM*	-14.7%	u	u
CCCn1c(=O)c(C(=O)NCc2ccccc2)c(O)c2ccccc21	u	93.3%	58.6%[59 µM]	11.9µM*	-5.0	34.8%
O=C(c1cc(C(F)(F)F)cc(C(F)(F)F)c1)N1CCC2(CCN(Cc3nccs3)CC2)CC1	x	x	-3.7%[12.7 µM]	x	x	x
O=C(CSc1cccc[n+]1[O-])c1cc(Cl)ccc1Cl	-3.8%	33.5%	u	-7.2%	-6.8	x
CCCn1nnnc1NCc1ccc(N2CCCC2)cc1	-32.1%	12.1%	3.55µM*	-1.3%	x	-3.3%
SMILES	JMJD2A Tudor inh	HP1b chromo inh	G9a inh	PLK1 PBD inh	PI5P4Ka inh	BAZ2B block
COC(=O)C[C@H]1CC[C@H](NC(=O)Nc2ccccc2F)[C@@H](CO)O1	x	x	x	-11.7%	-4.7	x
CCOc1ccc(Br)cc1S(=O)(=O)Nc1ccc(N2CCOCC2)cc1	-17.9%	-7.1%	11.2µM*	-4.0%	-8.7	u
CSc1ccc(CCNC(=O)CN2C(=O)COc3ccc(S(=O)(=O)N4CCCCCC4)cc32)cc1	-27.8%	15.0%	-12.0%[59 µM]	x	x	-38.5%
Cc1ccc(S(=O)(=O)Nc2ccc(O)c3ncccc23)cc1	39.8µM*	7.1%	u	-8.8%	0.8	22.4µM*
NNc1nc2ccccc2nc1C(F)(F)F	7.5%[11.4 µM]	-7.6%	8.91µM*	18.9µM*	-3.6	-14.8%
O=C/C(=C\Nc1ccc(S(=O)(=O)CCO)cc1)c1nc2cc(Cl)ccc2o1	-17.2%	56.0%	50.1µM*	-11.3%	-27.1	-28.8%
CCOc1ccc(NC(=O)Cn2c(=O)n(-c3ccc(C)cc3)c(=O)c3cc(OC)c(OC)cc32)cc1	-2.1%	34.6%	4.4%[59 µM]	x	x	2.1%
O=C1/C(=C\c2ccc(O)c(O)c2)C(c2ccccc2)=NN1c1ccccc1	14.1µM*	u	3.98µM*	15µM*	-74.6*	8.91µM*
CCCCN(C)C(=O)C1CCCN(S(=O)(=O)c2ccc3c(c2)oc(=O)n3C)C1 (stereo not drawn)	-10.6%	14.5%	x	-10.3%	0.4	9.0%
CCOC(=O)Cc1c(C)nc2c(-c3ccc(Cl)cc3)c(C)[nH]n2c1=O	-17.9%	36.6%	50.1µM*	-9.6%	x	7.6%
Nc1cccc(S(=O)(=O)N2CCN(S(=O)(=O)c3ccc4c(c3)OCCO4)CC2)c1	-2.0%	x	x	x	x	x
O=c1cc(-c2ccccc2)n2c(SCc3cccc([N+](=O)[O-])c3)nnc2[nH]1	-1.6%	45.0%	u	x	x	4.3%
Cc1cc(-c2nnc(SCC(=O)Nc3cccc(Cl)c3)n2N)n[nH]1	-2.3%	44.5%	2.7%	-4.6%	-4.9	56.2µM*
OCCN1CCN(c2ncnc3c2c(-c2ccccc2)cn3-c2ccc(F)cc2)CC1	u	-16.6%	-44.2%	0.4%	-2.2	u
O=C(N/N=C/c1ccccn1)c1cc(-c2ccccc2Cl)n[nH]1	-34.4%	29.7%	68.3%[59 µM]	-10.1%	-19.9	56.2µM*
COc1cc(/C=N/Nc2nc(-c3ccc(S(=O)(=O)N(C)C)cc3)cs2)ccc1O	-23.5%	0.6%	14.1µM*	-0.3%	-24.4	-33.4%
O=C(/C=C\c1ccccc1)NC1CC(=O)N(c2ccccc2)C1 (stereo not drawn)	10.7%	28.2%	7.6%[59 µM]	x	x	3.4%
COc1cccc(-c2nc(N3CCCC3)c3ccccc3n2)c1O	u	-9.2%	x	-1.6%	5.6	u
Cc1ccc(S(=O)(=O)N2CCc3cc(C(=O)Nc4c(F)cccc4F)ccc32)cc1	-14.8%	19.3%	-7.6%[59 µM]	x	x	-14.0%
CC1=NN(c2ccccc2)C(=O)C1C(=O)c1cc([N+](=O)[O-])cc([N+](=O)[O-])c1 (stereo not drawn)	-21.8%	29.9%	11.2µM*	-10.4%	7.2	u
Cc1ccc(Cl)cc1NC(=O)CN1C=NS(=O)(=O)c2ccccc21	-10.0%	7.8%	2.7%[59 µM]	x	x	-0.1%
Cc1nc(-c2ccc(C(=O)Nc3cc(S(N)(=O)=O)ccc3C)cc2)cs1	-19.3%	27.8%	17.4%	-2.1%	-9.5	6.1%
Cc1nn(Cc2ccc(C(=O)Nc3nccs3)cc2)c(C)c1Cl	-27.8%	31.9%	44.7µM*	-2.3%	0.8	-1.5%

Screening results (PubChem)
